The values below come from PubChem BioAssay (NCATS).

Assay [1] addresses Cytochrome P450 3A7 (Homo sapiens) (UniProt P24462). In words: Cytochrome P450 family 3 subfamily A member 7 (CYP3A7) small molecule antagonists: luciferase biochemical qHTS assay (AID 1963596). Also: % is scaled to controls: 0 for no effect and ±100 for the full control effect; nearly all actives have a fitted effect of over 40% in size. The method in brief:
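Luminescence read-out (relative luminescence units) after 20 min with detection reagent, which stops the reaction. Enzyme, proluciferin substrate and compound preincubated 10 min, RT; NADPH regeneration system then started 1 h reaction. Ketoconazole as positive control.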

The nature of assay [2]: Viability qHTS for spleen associated tyrosine kinase inhibitor (SYKi) naive MV4-11 cells (AID 1963823). Also: nearly all actives have a fitted effect of over 40% in size. Also: potency is read from the fitted curve at half-maximal effect. In short, it runs like this: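 Viability of MV4-11 AML cells lacking prior SYK inhibitor exposure is scored by CellTiter-Glo luminescence following 72 hr compound incubation at 37 C, 5% CO2, seeded at 500 cells per well.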
A short description of assay [3]: Viability qHTS for spleen associated tyrosine kinase inhibitor (SYKi) drug resistant MV4-11 cells (AID 1963824). Also: nearly all actives have a fitted effect of over 35% in size. Also: potency is read from the fitted curve at half-maximal effect. In short, it runs like this: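 CellTiter-Glo luminescence, read 10 min after reagent addition, reports viability after a 72 hr compound exposure. Cells are an MV4-11 line made resistant to SYK inhibition, seeded at 500 per well onto compound-containing plates.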

Assay [4] is described as follows: Quantitative highthroughput screen to assess conditional lethalithy of NOMO1 cells grown in RPMI1640 with untreated serum (RPMI+s) (AID 1963876). Also: nearly all actives have a fitted effect of over 35% in size. Also: potency is read from the fitted curve at half-maximal effect.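 As to Viability: 100% = DMSO wells and 0% = empty wells without cells.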 In short, it runs like this:
(§1)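 Each medium arm—HPLM with 10% dialyzed FBS, or RPMI1640 with 5 mM glucose and 10% untreated or dialyzed FBS—was screened against an 11-point, 3-fold compound titration for 48 h at 37 °C, with CellTiter-Glo luminescence as endpoint.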

Assay [5] is described as follows: Quantitative highthroughput screen to assess conditional lethalithy of NOMO1 cells grown in RPMI1640 with dialyzed fetal bovine serum (RPMI+ds) (AID 1963877). Also: nearly all actives have a fitted effect of over 30% in size. Also: potency is read from the fitted curve at half-maximal effect.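 As to Viability: series mostly up to about 46 µM; 100% = DMSO control wells and 0% = empty wells.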 The method in brief:
as §1

Assay [6] is described as follows: Quantitative highthroughput screen to assess conditional lethalithy of NOMO1 cells grown in Human Plasma-Like Medium with dialyzed fetal bovine serum (HPLM+ds) (AID 1963878). Also: nearly all actives have a fitted effect of over 35% in size. Also: potency is read from the fitted curve at half-maximal effect.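 As to Viability: 100% = DMSO wells and 0% = empty wells on each plate.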 In short, it runs like this: as §1
Assay [7] is described as follows: Quantitative highthroughput screen to assess conditional lethalithy of P12 Ichikawa cells grown in Human Plasma-Like Medium with dialyzed fetal bovine serum (HPLM+ds) (AID 1963879). Also: nearly all actives have a fitted effect of over 35% in size. Also: potency is read from the fitted curve at half-maximal effect. As to Viability: series mostly up to about 46 µM. To be noted: Potency: viability. In short, it runs like this:
as §1

Assay [8] can be described thus: Quantitative highthroughput screen to assess conditional lethalithy of P12 Ichikawa cells grown in RPMI1640 with dialyzed fetal bovine serum (RPMI+ds) (AID 1963880). Also: nearly all actives have a fitted effect of over 35% in size. Also: potency is read from the fitted curve at half-maximal effect.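 As to Viability: 100% = DMSO wells and 0% = empty wells on each plate.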 Conditions: Potency: P12-Ichikawa viability. The method in brief: as §1
Assay [9] can be described thus: Quantitative highthroughput screen to assess conditional lethalithy of P12 Ichikawa cells grown in RPMI1640 with untreated serum (RPMI+s) (AID 1963881). Also: nearly all actives have a fitted effect of over 35% in size. Also: potency is read from the fitted curve at half-maximal effect.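 As to Viability: series mostly up to about 46 µM; 100% = DMSO wells and 0% = empty wells without cells.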 Conditions: Potency: viability. In short, it runs like this: as §1
Assay [10] in a line: Quantitative highthroughput screen to assess conditional lethalithy of SEM cells grown in Human Plasma-Like Medium with dialyzed fetal bovine serum (HPLM+ds) (AID 1963882). Also: nearly all actives have a fitted effect of over 35% in size. Also: potency is read from the fitted curve at half-maximal effect. As to Viability: series mostly up to about 46 µM. In short, it runs like this: as §1
Assay [11] can be described thus: Cellular viability qHTS for adrenocortical cancer (ACC) cell line SW-13 (AID 1963989). Also: nearly all actives have a fitted effect of over 65% in size. Also: potency is read from the fitted curve at half-maximal effect.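 As to activity (max response): cells grown in serum-free medium with ITS supplement; % is scaled to controls: 0 for no effect and ±100 for the full control effect.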 To be noted: SW-13 ACC cells viability, CellTiter-Glo, 48 h; activity (max response): stronger effect = lower value. The method in brief:
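48 h treatment, SW-13 in ITS/DMEM serum-free; doses up to 46 uM; readout CellTiter-Glo luminescence; curve fit four-parameter logistic.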

The nature of assay [12]: Cellular viability qHTS for adrenocortical cancer (ACC) cell line NCI-H295R (AID 1963990). Also: nearly all actives have a fitted effect of over 60% in size. Also: potency is read from the fitted curve at half-maximal effect. The method in brief: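 Compound titrations (up to 46 uM final) are applied to NCI-H295R cultures for 48 h at 37C. Viable cell number is estimated by CellTiter-Glo signal, normalised to DMSO and doxorubicin controls.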
A short description of assay [13]: Quantitative highthroughput screen to assess conditional lethalithy of SEM cells grown in RPMI1640 with unreated serum (RPMI+s) (AID 1963883). Also: nearly all actives have a fitted effect of over 35% in size. Also: potency is read from the fitted curve at half-maximal effect.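 As to Viability: 100% = DMSO wells and 0% = empty wells without cells.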 In short, it runs like this:
as §1

Assay [14] in a line: Quantitative highthroughput screen to assess conditional lethalithy of SEM cells grown in RPMI1640 with dialyzed fetal bovine serum (RPMI+ds) (AID 1963884). Also: nearly all actives have a fitted effect of over 35% in size. Also: potency is read from the fitted curve at half-maximal effect.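 As to Viability: series mostly up to about 46 µM; 100% = DMSO control wells and 0% = empty wells without cells.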 In short, it runs like this:
as §1

Values joined by “and” are separate entries in the source; they are usually repeats but may differ in a detail not shown here. Equal entries are not always repeated. Inconclusive results are not listed. Some compounds were tested as several samples or in several runs, with calls that do not always agree. Active and inactive are the calls of the source. Calls follow the shape of the dose curve; as a rule, active = well fitted curve in the direction sought with a large enough effect; inconclusive = small, poorly fitted or top-dose-only effect, or another doubt; inactive = no such curve, though single readings can be large; an effect the other way counts as inactive or inconclusive.

Sequence of Cytochrome P450 3A7 (Homo sapiens) (P24462 whole entry, looked up): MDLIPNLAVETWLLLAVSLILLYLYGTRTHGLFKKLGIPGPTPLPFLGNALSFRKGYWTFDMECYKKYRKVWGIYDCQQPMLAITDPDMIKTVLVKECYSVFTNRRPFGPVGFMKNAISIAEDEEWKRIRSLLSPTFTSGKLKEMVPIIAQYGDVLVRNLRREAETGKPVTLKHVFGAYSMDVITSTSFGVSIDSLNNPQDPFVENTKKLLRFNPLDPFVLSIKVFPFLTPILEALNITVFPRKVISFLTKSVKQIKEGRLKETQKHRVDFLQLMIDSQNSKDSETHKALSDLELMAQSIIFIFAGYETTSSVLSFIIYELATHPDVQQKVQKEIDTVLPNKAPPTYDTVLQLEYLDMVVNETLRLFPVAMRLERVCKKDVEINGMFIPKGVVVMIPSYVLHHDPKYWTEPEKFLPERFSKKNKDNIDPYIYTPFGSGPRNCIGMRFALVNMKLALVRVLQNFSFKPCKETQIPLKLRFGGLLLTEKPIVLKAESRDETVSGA

As for `CCOC(=O)C1=C(N)Oc2ccc(Br)cc2C1C(C#N)C(=O)OCC` (stereo not drawn), the Potency entry in assay [1], in assay [4], in [5], in [6], in [7] and in assay [8] was “inactive” each time. Also, the Potency entry in assay [9], in assay [10] and in assay [12] was “inactive” each time. Also, the Potency was 13.2 µM (active) and inactive in assay [2]; 8.33 µM (active) and 11.6 µM (active) in assay [3]. In [11], the activity (max response) is -2.87% (inactive).

Turning to `CN(C)c1nc(Cc2ccc(NC(=O)c3ccc(C(F)(F)F)cc3)cc2)nc(N(C)C)c1CC(=O)O`, the Potency result in [1], in assay [2], in assay [3], in assay [4], in assay [5] and in assay [6] was “inactive” each time. Also, the Potency entry in [7], in assay [8], in [10], in assay [13] and in assay [14] was “inactive” each time.

Consider `CC(C)(Sc1cc(C(C)(C)C)c(O)c(C(C)(C)C)c1)Sc1cc(C(C)(C)C)c(O)c(C(C)(C)C)c1`, for which the Potency entry in [1], in [2], in assay [3], in [4], in assay [5] and in [6] was “inactive” in each case. Further, the Potency result in assay [7], in assay [8], in assay [9], in [10], in assay [13] and in assay [14] was “inactive” in each case. In addition, the Potency result in assay [12] is “inactive”. Besides, the activity (max response) in assay [11] is 7.94% (inactive) and -9.47% (inactive).

`CC(C[N+](C)(C)C)OC(N)=O` (stereo not drawn): the Potency entry in assay [1], in assay [2], in [3], in [4], in [5] and in [6] was “inactive” throughout. The Potency entry in assay [7], in assay [8], in [9], in assay [10], in assay [13] and in [14] was “inactive” in each case. For the same compound, the Potency entry in [12] was “inactive”. In assay [11], the activity (max response) was 2.28% (inactive) and -2.17% (inactive).

In the case of `Nc1ccn([C@@H]2CS[C@H](CO)O2)c(=O)n1`, the Potency entry in assay [1], in assay [2], in [3], in [4], in assay [5] and in assay [6] was “inactive” throughout. Also, the Potency entry in assay [7], in assay [8], in [10], in assay [13] and in assay [12] was “inactive” each time.

Turning to `COc1nc(C)nc(Cl)c1NC1=NCCN1`, the Potency entry in assay [1], in assay [2], in assay [3], in [4], in assay [5] and in [6] was “inactive” in each case. Further, the Potency entry in [7], in assay [8], in assay [9], in assay [10], in assay [13] and in assay [12] was “inactive” each time. In addition, in assay [11], the activity (max response) is -1.64% (inactive).

For the compound `O=c1oc2c(O)c(O)cc3c(=O)oc4c(O)c(O)cc1c4c23`, the Potency result in [1], in assay [2], in [3], in assay [4], in assay [5] and in assay [6] was “inactive” each time. In addition, the Potency entry in assay [7], in [8], in assay [9], in assay [10], in assay [13] and in assay [14] was “inactive” in each case. In addition, in assay [12], the Potency entry was “inactive”.

Turning to `Cc1nc2c([nH]1)CCN(C(=O)c1ccc(NC(=O)c3ccccc3-c3ccccc3)cc1)c1ccccc1-2`, the Potency entry in assay [1], in assay [4], in assay [5], in assay [6], in assay [7] and in assay [8] was “inactive” in each case. The Potency result in assay [9], in assay [10], in assay [13] and in assay [12] was “inactive” throughout. Besides, the Potency in [2] is 18.4 µM (active); in assay [3], 13.2 µM (active). Also, the activity (max response) in [11] is -19.1% (inactive).

In the case of `COc1cc2ncnc(Nc3cc(Br)c(O)c(Br)c3)c2cc1OC`, the Potency entry in assay [1], in assay [4], in assay [5], in assay [6], in [7] and in [8] was “inactive” each time. The Potency entry in [9], in assay [10], in assay [13] and in assay [12] was “inactive” each time. In addition, the Potency is 11.8 µM (active) and 11.6 µM (active) in assay [2]; 13.2 µM (active) and 9.2 µM (active) in assay [3].

Take `CCc1c(O)cc(O)c(C(=O)c2ccc(OCCN3CCOCC3)c(OC)c2)c1CC(=O)N(CCOC)CCOC`: the Potency result in assay [1] and in assay [12] was “inactive” in each case. The Potency in [2] is 0.132 µM (active); in assay [3], 0.235 µM (active); in assay [4], 2.96 µM (active); in assay [5], 3.32 µM (active); in [6], 2.35 µM (active); in assay [13], 2.96 µM (active). Also, the Potency in assay [14] is 2.64 µM (active). Also, the activity (max response) in assay [11] is -6.69% (inactive).

Turning to `Cn1cnc([N+](=O)[O-])c1Sc1ncnc2nc[nH]c12`, in assay [1], the Potency result was “inactive”. Further, the Potency in assay [2] is 5.9 µM (active); in assay [3] it was 2.15 µM (active) and 2.35 µM (active); in assay [4], 6.62 µM (active); in assay [5] it was 5.26 µM (active); in assay [6], 2.64 µM (active); in assay [8], 5.9 µM (active). In addition, the Potency was 5.01 µM (active) and 9.2 µM (active) and 7.94 µM (active) in assay [11]; 3.98 µM (active) and 8.2 µM (active) and 5.62 µM (active) in assay [12].

Turning to `NC(=O)c1cccc2cn(-c3ccc([C@@H]4CCCNC4)cc3)nc12`, the Potency result in [1], in assay [4], in assay [5] and in [12] was “inactive” throughout. In addition, the Potency is 9.2 µM (active) and 14.8 µM (active) in assay [2]; 10.3 µM (active) and 16.6 µM (active) in assay [3].

Consider `NC(=O)c1cnccn1`, for which the Potency entry in assay [1], in [2], in [3], in assay [4], in assay [6] and in assay [7] was “inactive” each time. Besides, the Potency entry in assay [8], in [9], in assay [10], in assay [13] and in assay [14] was “inactive” throughout. The activity (max response) in assay [11] was 14.3% (inactive) and 8.02% (inactive).

In the case of `Nc1cc(C(Cl)=C(Cl)Cl)c(S(N)(=O)=O)cc1S(N)(=O)=O`, the Potency entry in [1], in assay [2], in assay [3] and in assay [12] was “inactive” each time. The Potency in assay [4] was 7.43 µM (active); in assay [6], 1.87 µM (active); in assay [7], 1.18 µM (active); in assay [8], 5.26 µM (active); in [9] it was 7.43 µM (active); in assay [10], 7.43 µM (active). In addition, the Potency in assay [13] was 2.96 µM (active); in assay [14], 4.18 µM (active). Also, the activity (max response) in assay [11] was -17% (inactive) and 6.7% (inactive).
